Rows were chosen to be rich in hits. Some 21% of all compounds tested hit in one or more screens of this group.
NS1 function inh: blocks influenza NS1 protein function. AID 2326. hit rate 0.4% among 270,000. Potency, µM (series often up to 46.1 µM); calls by dose curve; note: actives are rising curves; nearly all actives have a fitted effect of over 50% in size
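Growth recovery, yeast-based: influenza A NS1 expressed in S. cerevisiae causes slow growth, and suppressors are detected by OD600. The parent strain without NS1 is used as positive control.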
Pf growth 48h: inhibits P. falciparum growth in the first generation, 48 h; Potency, µM (series often up to 28.7 µM), usual class: inhibitors; AID 504832; hit rate 5.9% among 310,000; P. falciparum luciferase growth in erythrocytes, 48 h
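Erythrocytes infected with P. falciparum carrying an integrated firefly luciferase reporter (2% hematocrit, 0.1% parasitemia final) were exposed to compounds in RPMI 1640 with 0.5% Albumax at 37 C, 5% CO2. Growth inhibition was scored as reduced luminescence.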
Pf growth 96h: inhibits malaria parasite growth, 96 h | P. falciparum luciferase reporter growth, 96 h | Potency, µM (titrated, usually from 28.7 µM), most hits filed as inhibitors | hit rate 6.9% among 320,000
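Parasite growth measured via integrated firefly luciferase reporter in P. falciparum. Infected erythrocytes at 2% hematocrit, 0.05% parasitemia final were treated 96 hours at 37 C under 5% CO2, and luminescence was read.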
Cycloheximide cs: affects cycloheximide protein synthesis inhibition readout, counter-screen | cell reporter, cycloheximide protein synthesis inhibition counterscreen | max response, % | hit rate 12% among 300,000 | AID 2314; in the data active = max response mostly above about 13%, no sharp cut-off; inactive = mostly below about 14%; note: read at 38.3 µM for the half of the compounds with a filed dose
FBPA Giardia inh: blocks Giardia fructose-bisphosphate aldolase activity | A8B2U2 | purified Giardia FBPA | Potency, µM (top dose mostly 59.6 µM), actives largely listed as inhibitors | hit rate 0.71% among 290,000 | AID 2451; note: nearly all actives have a fitted effect of over 55% in size
Target sequence (A8B2U2 whole entry, looked up): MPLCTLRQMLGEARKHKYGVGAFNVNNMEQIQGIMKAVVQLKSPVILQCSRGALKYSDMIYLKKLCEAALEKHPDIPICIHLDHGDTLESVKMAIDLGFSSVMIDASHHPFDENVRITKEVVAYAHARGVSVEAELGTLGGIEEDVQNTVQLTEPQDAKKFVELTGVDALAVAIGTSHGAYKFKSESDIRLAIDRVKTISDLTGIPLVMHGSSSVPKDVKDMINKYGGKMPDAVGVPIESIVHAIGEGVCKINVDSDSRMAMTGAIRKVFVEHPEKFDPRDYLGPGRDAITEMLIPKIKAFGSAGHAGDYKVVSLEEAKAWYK
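40 nM FBPA preincubated 10 min at RT with compound (up to 57.5 uM final), then substrate plus GAPDH/TPI/NAD/arsenate coupling and diaphorase/resazurin added. Fluorescence read after 20 min at RT, 525/598 nm.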
Shiga toxin inh: blocks Shiga toxin action in Vero cells | AID 2315 | Vero cells, Shiga toxin protein synthesis inhibition reporter | hit rate 9.2% among 290,000 | inhibition, % at 38.7 µM; in the data active = inhibition mostly above about 28%, no sharp cut-off; inactive = mostly below about 43%
Hits are given with their value; – = inactive; ? = inconclusive; · = no result given; [ ] = remark or other dose. Unless noted, calls come from the whole dose curve; as a rule, active = well fitted curve in the direction sought with a large enough effect; inconclusive = small, poorly fitted or top-dose-only effect, or another doubt; inactive = no such curve, though single readings can be large; an effect the other way counts as inactive or inconclusive.

SMILES	NS1 function inh	Pf growth 48h	Pf growth 96h	Cycloheximide cs	FBPA Giardia inh	Shiga toxin inh
CCC(=O)NC(=S)Nc1cccc(Cl)c1N1CCCCC1	–	11.7µM	7.38µM	–	–	–
CCc1c(C)[nH]n(-c2nc(-c3ccccc3)cs2)c1=O	·	–	–	–	–	–
CCCCn1nnnc1SCC(=O)NC1CCCCC1	–	–	–	–	–	–
CCCC(=O)NC(=S)Nc1ccccc1N1CCOCC1	–	–	10.4µM	–	–	–
CCc1nc2ccc(C(=O)N3CCN(CC)CC3)cc2nc1CC	–	–	?	–	–	–
Cc1ccc(C(C)C)c(OCC(O)CNC2CCCC2)c1 (configuration not stated)	–	5.2µM	–	–	–	–
COc1ccccc1-c1ccc(Nc2cccc(C(C)=O)c2)nn1	–	–	–	37	–	74
Cc1cc(NC(=O)COC(=O)C2CCC(=O)N2)c([N+](=O)[O-])cc1C (configuration not stated)	·	–	–	–	–	–
CNC(=O)NC(=O)C(C)OC(=O)c1cc2c(s1)CCCCC2 (configuration not stated)	–	–	–	–	–	–
O=C(N/N=C/c1ccc2c(c1)OCO2)C1CC1	–	–	–	36.9	·	48.8
CC1CC(C)CN(CCCNC(=O)c2cc3c(s2)-c2ccccc2OC3)C1 (configuration not stated)	–	2.9µM	–	–	·	–
CCc1nc2ccccc2c(C(=O)OCC(=O)NC(=O)c2cccn2C)c1C	–	–	–	–	–	–
Cc1[nH]n(-c2ccccc2)c(=O)c1N=Nc1ccc2c(c1)OCO2	·	–	–	32.0	–	114.8
Cc1cccc(N2C(=O)N3[C@@H]4c5ccccc5OC[C@@H]4[C@@H](c4ccccc4)[C@@]3(C)C2=O)c1	?	?	?	–	–	–
O=C(COC(=O)C1C2CC3OC(=O)C1C3C2)Nc1ccc(Cl)cc1 (configuration not stated)	–	–	–	–	–	–
Nc1cc(-c2ccc(Cl)cc2)nn1S(=O)(=O)c1ccccc1	–	·	–	–	–	–
CC(=O)N1CCN(C(=O)Cn2c(=O)oc3ccccc32)CC1	–	–	–	–	–	–
CCN(CC)C(=O)Oc1ccc2c(=O)c(-c3ccc(OC)cc3)c(C)oc2c1	–	–	–	–	–	–
Nc1ncnc(Nc2ccc(S(N)(=O)=O)cc2)n1	–	–	–	–	–	–
O=C(Nc1cccnc1)c1ccco1	–	·	–	–	–	–
COCC1CCN(C(=O)C2CCC(=O)N(C3CCCC3)C2)CC1 (configuration not stated)	–	–	–	15	–	–
Cn1c(=O)c2c(nc(CN3CCN(Cc4ccccc4)CC3)n2Cc2cccc(Cl)c2)n(C)c1=O	–	2.1µM	1.2µM	–	–	–
CC(=O)c1ccc(Nc2c3c(nc4ccccc24)CCCC3)cc1	–	?	–	–	–	–
COc1ccc(C2=NOC(Cn3nc(C(=O)NCc4ccc(OC(F)(F)F)cc4)cc3-c3ccccc3)C2)cc1 (configuration not stated)	·	10.4µM	–	·	·	·
Cc1ccc(C2/C(=C(/O)c3cnn(-c4ccccc4)c3C)C(=O)C(=O)N2CCN2CCOCC2)o1 (configuration not stated)	–	·	·	56	–	75
SMILES	NS1 function inh	Pf growth 48h	Pf growth 96h	Cycloheximide cs	FBPA Giardia inh	Shiga toxin inh
CCN(CC)C(=O)Oc1ccc2cc(Br)ccc2c1	–	–	–	28	–	123
CCn1c(=O)c(C(=O)CN2CCN(S(=O)(=O)c3cc(C)ccc3C)CC2)c(N)n(Cc2ccccc2)c1=O	–	?	13.1µM	–	–	–
CCN(Cc1ccccc1)C(=O)c1ccc2c(=O)n3c(nc2c1)CCC3	·	–	–	·	·	·
Cc1cc(/C=C(\C#N)C(=O)Nc2ccccc2F)c(C)[nH]1	–	–	–	46	–	64
C/C(=N\NC(=O)c1ccncc1)c1c(O)n(-c2ccccc2)c(=O)[nH]c1=O	–	–	–	–	–	–
CCC1CCCCN1CCCNS(=O)(=O)c1ccc2c(c1)oc(=O)n2C (configuration not stated)	–	12µM	2.9µM	–	·	–
O=S(=O)(c1ccccc1)N1CCC2(CCN(Cc3nccs3)CC2)CC1	·	·	·	·	–	·
CN(Cc1ccco1)c1nc(-c2ccoc2)nc2ccccc12	·	·	·	·	–	·
O=C(c1ccccc1Cc1ccccc1)N1CCN(S(=O)(=O)c2ccccc2F)CC1	·	11.7µM	13.1µM	·	·	·
